The panel holds about 79,000 compounds, 15% with a hit somewhere; the sample as a whole holds those more often. Unmarked numbers belong to inactive results. Activity calls are given as the source filed them. Rule as the data show it: active = growth inhibition above about 70%; inactive = the rest.
Legend:
[1] = NCI Yeast Anticancer Drug Screen. Data for the rad50 strain (AID 155);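 also: 0% = growth of vehicle-only cultures of the same strain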; conditions: S. cerevisiae rad50 strain growth inhibition; at 50.0 µM; active compounds read high
Summary of the method: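 Genetically altered yeast (DNA repair pathway); compound treatment; growth inhibition vs vehicle ctrl.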

[2] = NCI Yeast Anticancer Drug Screen. Data for the mec2-1 strain (AID 157); conditions: S. cerevisiae mec2-1 strain, at 50.0 µM, active compounds read high
Summary of the method: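 Test agents were screened against the mec2-1 yeast strain, with defined DNA repair or cell cycle alteration. Growth was scored as inhibition against vehicle-only controls.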

[3] = NCI Yeast Anticancer Drug Screen. Data for the sgs1 mgt1 strain (AID 161);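 also: 0% = growth of cultures given vehicle only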; conditions: S. cerevisiae sgs1 mgt1 strain, at 50.0 µM, active compounds read high
Summary of the method: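 Inhibition of yeast growth, normalised to vehicle-treated controls, is reported for a strain bearing genetic alterations in DNA damage repair.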

[4] = NCI Yeast Anticancer Drug Screen. Data for the cln2 rad14 strain (AID 165);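 also: 0% = growth equal to vehicle treated cultures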; conditions: S. cerevisiae cln2 rad14 strain, at 50.0 µM, active compounds read high
Summary of the method: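 Growth of compound-exposed yeast (cln2 rad14 genotype) measured and expressed as inhibition relative to vehicle.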

[5] = NCI Yeast Anticancer Drug Screen. Data for the bub3 strain (AID 167); conditions: S. cerevisiae bub3 mutant strain, at 50.0 µM, active compounds read high
Summary of the method: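 Yeast carrying a defined mutation is treated with each compound, and growth is compared with that of vehicle-exposed cells to give inhibition.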

[6] = NCI Yeast Anticancer Drug Screen. Data for the mlh1 rad18 strain (AID 175); conditions: S. cerevisiae mlh1 rad18 strain growth inhibition; at 50.0 µM; active compounds read high
Summary of the method: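 In this whole-cell yeast screen, a strain with altered DNA damage repair is challenged with compound, and its growth is measured against matched vehicle-treated controls.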

SMILES | growth inhibition [1] | growth inhibition [2] | growth inhibition [3] | growth inhibition [4] | growth inhibition [5] [%] | growth inhibition [6]
Cc1cc(Cc2c(F)c(F)c(C(c3cc(C)no3)c3c(F)c(F)c(F)c(F)c3F)c(F)c2F)on1 (stereo not drawn) | -7.55% | -37.9% | 5.8% | -58.8% | -26.1 | -8.3%
COc1nc(NC2OCC(OC(C)=O)C(OC(C)=O)C2OC(C)=O)c(N=C(C)C(C)=O)c(=O)n1C (stereo not drawn) | 30.4% | 21.6% | 13.4% | 17.7% | -1.35 | 8.4%
CCC(/C(=N/NC(=O)C[N+](C)(C)C)c1ccccc1)C1OC(=O)c2ccccc21 (stereo not drawn) | 15.2% | 2.15% | 16.1% | 23.2% | 19.4 | 18.4%
ONc1ccc(Cl)cc1 | -8.85% | -11.8% | -2.7% | -10.8% | 21.1 | -6.6%
CC12C(=O)OC(=O)C1C1C=CC2C1 (stereo not drawn) | 20.2% | 6.15% | -18.2% | -64.5% | -0.35 | 5.05%
Cc1cc(Cl)ccc1NC(=O)C1C(=O)N(c2ccc(Cl)cc2C)C(=O)/C1=N\NC(N)=O (stereo not drawn) | 7.65% | -24.4% | 14.4% | 6.1% | -6.45 | 5.7%
CC1=C(C(=O)NC2CCCCC2)CC(C(=O)NC2CCCCC2)=C(C)N1 | -16.6% | -25.6% | -26.2% | -21.1% | -17.3 | -61.9%
O=c1[nH]cc(CO)c(=O)[nH]1 | 0.35% | 4.8% | -1.7% | 6% | 11.9 | -4%
CC/C(=N\NC(=O)c1ccncc1)c1ccc(Cl)cc1 | 1.1% | 9.05% | -3.15% | 17.9% | 2.9 | -1.95%
CCOC(=O)CC(C)C(C(=O)OCC)C(=O)OCC (stereo not drawn) | 1.05% | 6.15% | -9.15% | 4.15% | 23.6 | 14%
CC(C)(OC(=O)c1ccc([N+](=O)[O-])cc1)C1CC1 | -12.1% | 1.55% | -23.6% | -28.9% | -11.1 | -24.4%
O=NN(Cc1ccccc1)NC(=O)c1ccccc1 | 6.2% | 28.1% | 8.9% | -8.4% | 20.9 | 11.2%
C=C(C)C(=O)O[C@H]1C/C(CO)=C/CCC(=C)C(OC(C)=O)[C@H]2OC(=O)C(=C)[C@H]12 (stereo partly drawn) | 10.4% | 36.8% | -0.9% | 6.85% | -21.9 | -20.2%
COc1ccc(Br)c(CN2CCc3ccccc32)c1OS(=O)(=O)c1ccc(C)cc1 | 13.8% | -0.3% | 18.7% | 4.1% | 5.45 | 12.4%
CNC(=O)NC1C(CO)OC2OC(C)(C)OC21 (stereo not drawn) | 6.5% | 5.25% | 10.4% | -35.3% | -9.85 | 2.55%
Clc1ccc(N=Nc2ccccn2)cc1 | 18.1% | 2% | -11.1% | -65% | -7.6 | -12.2%
CCOc1ccc(NC(=O)Nc2cccc(Cl)c2C)cc1 | 0.45% | 9.25% | 11.4% | -13.8% | 9.85 | -20.6%
Fc1ccc2nc3ccccc3c(SCCNCCSc3c4ccccc4nc4ccc(F)cc34)c2c1 | 43.4% | -4.75% | 17% | 16.1% | 1.5 | 35.2%
O=C1CC2CCCCC2CC1c1ccccc1 (stereo not drawn) | 6.35% | -0.4% | -4.55% | -22.6% | -22.5 | -12.2%

SMILES | growth inhibition [1] | growth inhibition [2] | growth inhibition [3] | growth inhibition [4] | growth inhibition [5] [%] | growth inhibition [6]
CCCC(=O)Nc1cc(/C=C/C(=O)N2C[C@H]3C[C@@]34C2=CC(=O)c2[nH]cc(C)c24)n(C)c1 | 80.2% (active) | 89.3% (active) | 83.7% (active) | 81.2% (active) | 58 | 84.2% (active)
O=c1c2ccccc2nc(-c2ccccc2Cl)n1/N=C/c1ccc(Cl)cc1Cl | -1.1% | 5.3% | 2.1% | -3.75% | -3.5 | 6.1%
CN(C)CN1CSC(=S)N(CN(C)C)C1 | 20.2% | 37% | 6% | -10.7% | -5 | 26.4%
Cc1ccc2ccccc2[n+]1CC(=O)c1ccc2c(c1)OCO2 | -3% | -23.2% | -0.6% | 3.85% | -10.7 | 10.7%
CC(=O)CCC(CCCC(CCC(C)=O)[N+](=O)[O-])[N+](=O)[O-] (stereo not drawn) | -7.3% | 15.3% | 0.9% | -9.4% | 13.9 | 4.15%
Clc1ccccc1SSc1ccccc1Cl | 21.4% | 23.9% | 22.2% | -9.2% | 28.1 | 29.9%
Cc1cc(=O)[nH]c(N/N=C2/CCCCC2C)n1 (stereo not drawn) | -29.4% | -25% | -7.05% | -0.6% | -24.3 | -21.8%
CCCCCN(CCCCC)C(=O)C(C)C | -4.45% | 7.8% | 4.6% | -30.1% | -2 | 5.8%
Ic1ccccc1 | -0.9% | 7.25% | -41.4% | -9.35% | -45.8 | -65.7%
Nc1nc2scnc2c(=O)[nH]1 | 7.1% | -4.35% | -3.25% | -7.95% | -8.5 | 8.35%
CCC(CO)NC(=O)/C=C/c1ccccc1Cl (stereo not drawn) | 7% | 14.4% | 1.55% | 2.3% | -0.7 | 10.5%
N#Cc1cccc2c(S(=O)(=O)O)cccc12 | -12.9% | 4.5% | 11.6% | -17.3% | -2.85 | -10.8%
O=C1OCCC1(Cc1ccc(Cl)cc1)Cc1ccc(Cl)cc1 | -16.1% | -22.9% | -4.7% | 10.4% | 1.45 | -3.05%
COc1c(Cl)cc(NC(=S)C#N)cc1Cl | 20.2% | 20% | 15.2% | 39.6% | 15.4 | -30.9%
O=[N+]([O-])c1cccnc1Sc1ncccn1 | -7.25% | -12.2% | -10.2% | -23.1% | -25.6 | -6.2%
CC(C)C1=C(Cc2ccccc2)C(=O)O/C1=C\c1ccc(O)c(Cl)c1 | 2.8% | -22.9% | 28.2% | 21.4% | 6.05 | -20.1%
CCC(C)C1SCC(=O)N1c1nncs1 (stereo not drawn) | 10.6% | 7.45% | 6.55% | -4.6% | 4.9 | 16.4%
CC(C)=C(C)CCC(C)CC(C)O (stereo not drawn) | -2.9% | -14% | -0.05% | -5.6% | -5.9 | -5.85%
C=CCN(N=O)C(=O)NCCCCC(NC(C)=O)C(=O)NCc1ccccc1 (stereo not drawn) | -10.2% | -22.6% | -21.9% | -6.3% | 5.1 | -14%

Source: PubChem BioAssay (NCI)
